From PubChem BioAssay (EPA / NIEHS)
Calls of active or inactive are those of the source. Rule for the calls: active = hit-call score of the fitted dose curve at least 0.9, where 1 is the maximum; inactive = score below 0.9.

How the values were obtained:
Conditions in all cases: primary human HUVEC with PBMC; actives raise or lower the signal
[1] = read-out: Interleukin-1 alpha (IL1a), IL1A (gene 3552); assay: BSK_LPS_IL1a: BioMAP Diversity Plus: LPS Assay for Interleukin-1 alpha (IL1a) Biomarker Activity (AID 2283080)
Procedure, shortened: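 Human umbilical vein endothelial cells co-cultured with peripheral blood mononuclear cells were LPS-stimulated and exposed to test chemicals for 24 h. IL-1 alpha was quantified by ELISA, with bidirectional curve fitting against DMSO as the negative control and baseline.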

[2] = read-out: Monocyte Chemoattractant Protein-1 (MCP1), CCL2 (gene 6347); assay: BSK_LPS_MCP1: BioMAP Diversity Plus: LPS Assay for Monocyte Chemoattractant Protein-1 (MCP1) Biomarker Activity (AID 2283081);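 for AC50: secreted MCP-1 protein quantified by ELISA in culture supernatant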
Procedure, shortened: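 HUVEC plus PBMC co-culture (human primary cells, LPS system) exposed to test chemical for 24 h; MCP-1 measured by ELISA. Bidirectional curve fitting against DMSO baseline; parallel SRB total-protein staining flags overt cytotoxicity.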

[3] = BSK_LPS_PGE2: BioMAP Diversity Plus: LPS Assay for Prostaglandin E2 (PGE2) Biomarker Activity (AID 2283082);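 for AC50: secreted prostaglandin E2 measured by ELISA in LPS-stimulated co-culture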
Procedure, shortened: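 HUVEC plus human PBMC co-culture stimulated with LPS; secreted PGE2 quantified by ELISA 24 h after chemical dosing. Activity fitted bidirectionally against DMSO baseline; parallel SRB staining (0.1% SRB after 10% TCA fixation, 560 nm) flags overt cytotoxicity.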

[4] = read-out: Macrophage colony-stimulating factor (MCSF), CSF1 (gene 1435); assay: BSK_LPS_MCSF: BioMAP Diversity Plus: LPS Assay for Macrophage colony-stimulating factor (MCSF) Biomarker Activity (AID 2283083)
Procedure, shortened: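 Human umbilical vein endothelial cells co-cultured with peripheral blood mononuclear cells were exposed to compound for 24 h. M-CSF levels were measured by ELISA, and bidirectional curve fitting used DMSO as the negative control and baseline.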

[5] = read-out: Tissue Factor, F3 (gene 2152); assay: BSK_LPS_TissueFactor: BioMAP Diversity Plus: LPS Assay for Tissue Factor Biomarker Activity (AID 2283084)
Procedure, shortened: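 Human umbilical vein endothelial cells co-cultured with peripheral blood mononuclear cells were dosed and stimulated with LPS. Cell-surface CD142 was quantified by ELISA at 24 h. Activity was fitted bidirectionally against DMSO baseline.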

[6] = read-out: Tumor necrosis factor (Homo sapiens) (UniProt P01375); assay: BSK_LPS_TNFa: BioMAP Diversity Plus: LPS Assay for Tumour Necrosis Factor alpha (TNFa) Biomarker Activity (AID 2283085);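 for AC50: TNFa protein level quantified by ELISA in the co-culture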
Procedure, shortened: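 Human umbilical vein endothelial cells co-cultured with PBMC and stimulated with LPS. TNFa was measured by ELISA 24 h after chemical dosing, fitted bidirectionally relative to DMSO.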

[7] = read-out: Vascular cell adhesion molecule 1 (VCAM1), VCAM1 (gene 7412); assay: BSK_LPS_VCAM1: BioMAP Diversity Plus: LPS Assay for Vascular cell adhesion molecule 1 (VCAM1) Biomarker Activity (AID 2283086)
Procedure, shortened: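 Human umbilical vein endothelial cells co-cultured with PBMC and stimulated with LPS; VCAM-1 measured by ELISA 24 h after dosing. Bidirectional curve fitting against DMSO baseline; cytotoxicity tracked in parallel by SRB total-protein staining.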

CD40, CD40 (gene 958) = assay: BSK_SAg_CD40: BioMAP Diversity Plus: SAg Assay for CD40 Biomarker Activity (AID 2283088)
Procedure, shortened: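 Human umbilical vein endothelial cells co-cultured with PBMC; CD40 levels measured by ELISA with fluorescence read-out 24 h after chemical dosing. Gain or loss of signal fitted bidirectionally against DMSO baseline.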

CD69, CD69 (gene 969) = assay: BSK_SAg_CD69: BioMAP Diversity Plus: SAg Assay for CD69 Biomarker Activity (AID 2283089);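 for AC50: cell surface CD69 protein quantified by ELISA with fluorescence detection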
Procedure, shortened: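 Values derive from bidirectional fitting relative to DMSO vehicle. Cells: umbilical vein endothelium plus peripheral blood mononuclear cells, treated 24 h before fluorescent ELISA for CD69.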

CD38, CD38 (gene 952) = assay: BSK_SAg_CD38: BioMAP Diversity Plus: SAg Assay for CD38 Biomarker Activity (AID 2283087)
Procedure, shortened: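 Human HUVEC plus PBMC co-culture stimulated with superantigen; CD38 measured by ELISA 24 h after chemical dosing. Fluorescence read-out, bidirectional fit against DMSO; cytotoxicity tracked in parallel by SRB and Alamar Blue.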

Measured: AC50

Chain of Tumor necrosis factor (Homo sapiens) (P01375 whole entry, looked up): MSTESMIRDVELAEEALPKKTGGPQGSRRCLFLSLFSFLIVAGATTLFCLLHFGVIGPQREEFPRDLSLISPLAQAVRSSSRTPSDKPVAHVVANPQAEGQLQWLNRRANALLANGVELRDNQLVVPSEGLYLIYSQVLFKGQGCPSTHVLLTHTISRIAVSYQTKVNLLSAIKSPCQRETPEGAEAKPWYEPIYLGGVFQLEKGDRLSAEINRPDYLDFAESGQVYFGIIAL

N#CSCSC#N
inactive: [5]
active: [1] 5.46 µM | [2] 10.6 µM | [3] 5.66 µM | [4] 5.23 µM | [6] 3.89 µM | [7] 5.56 µM | CD40, CD40 (gene 958) 7.73 µM | CD69, CD69 (gene 969) 7.16 µM

CC1(C(=O)Nc2ccc(O)c(Cl)c2Cl)CCCCC1
active: [3] 5.46 µM
not listed: CD38, CD38 (gene 952)
inactive: all other assays above

S=C1NCCN1
not listed: CD38, CD38 (gene 952)
inactive: all other assays above

C=C(C)[C@H]1Cc2c(ccc3c2O[C@@H]2COc4cc(OC)c(OC)cc4[C@@H]2C3=O)O1
active: [2] 26.8 µM | [3] 0.702 µM | [4] 13.4 µM | [5] 8.75 µM | [7] 5.99 µM | CD38, CD38 (gene 952) 5.59 µM | CD40, CD40 (gene 958) 7.75 µM | CD69, CD69 (gene 969) 3.97 µM
inactive: [6]

CNC(=O)ON=C(C)SC
active: [3] 0.564 µM
not listed: CD38, CD38 (gene 952)
inactive: all other assays above

CC(Oc1cccc(Cl)c1)C(=O)O (configuration not stated)
not listed: CD38, CD38 (gene 952)
inactive: all other assays above

CC(C1CC1)C(O)(Cn1cncn1)c1ccc(Cl)cc1 (configuration not stated)
active: [6] 4.36 µM
not listed: CD38, CD38 (gene 952)
inactive: all other assays above

CCNc1nc(Cl)nc(NC(C)(C)C#N)n1
active: [6] 3.97 µM
not listed: CD38, CD38 (gene 952)
inactive: all other assays above

CCCSP(=O)(OCC)Oc1ccc(Br)cc1Cl (configuration not stated)
active: [6] 35.3 µM | CD40, CD40 (gene 958) 31.9 µM | CD69, CD69 (gene 969) 27.8 µM
not listed: [7] | CD38, CD38 (gene 952)
inactive: all other assays above

CC(COc1ccc(Oc2ccccc2)cc1)Oc1ccccn1 (configuration not stated)
active: [3] 3.97 µM | [7] 0.843 µM
not listed: CD38, CD38 (gene 952)
inactive: all other assays above

CC(C)=CC1C(C(=O)OCN2C(=O)C3=C(CCCC3)C2=O)C1(C)C (configuration not stated)
active: [2] 9.93 µM | [3] 4.14 µM | [4] 34.3 µM | [6] 31.7 µM | [7] 28.5 µM | CD40, CD40 (gene 958) 20.5 µM | CD69, CD69 (gene 969) 20 µM
inactive: [1] | [5]

CCc1cnc(C2=NC(C)(C(C)C)C(=O)N2)c(C(=O)O)c1 (configuration not stated)
not listed: CD38, CD38 (gene 952)
inactive: all other assays above

C[N+]1(C)CCCCC1
not listed: CD38, CD38 (gene 952)
inactive: all other assays above

CCOC(=O)CC(SP(=O)(OC)OC)C(=O)OCC (configuration not stated)
active: [3] 0.323 µM
not listed: CD38, CD38 (gene 952)
inactive: all other assays above

CCOP(=S)(OCC)Oc1ccc2c(C)c(Cl)c(=O)oc2c1
not listed: CD38, CD38 (gene 952)
inactive: all other assays above

CC[C@H](C)[C@H]1O[C@]2(C=C[C@@H]1C)C[C@@H]1C[C@@H](C/C=C(\C)[C@@H](O[C@H]3C[C@H](OC)[C@@H](O[C@H]4C[C@H](OC)[C@@H](NC)[C@H](C)O4)[C@H](C)O3)[C@@H](C)/C=C/C=C3\CO[C@@H]4[C@H](O)C(C)=C[C@@H](C(=O)O1)[C@]34O)O2
active: [1] 3.68 µM | [2] 5.49 µM | [4] 4.33 µM | [5] 9.74 µM | [6] 4.56 µM | [7] 7.42 µM | CD40, CD40 (gene 958) 3.34 µM | CD69, CD69 (gene 969) 4.17 µM
inactive: [3]

CCOP(=S)(Oc1cnc(C(C)(C)C)nc1)OC(C)C (configuration not stated)
active: [1] 36.7 µM | [2] 32.2 µM | [3] 31.8 µM | [4] 32.6 µM | [5] 33.1 µM | [6] 36.5 µM | [7] 32.5 µM | CD40, CD40 (gene 958) 30.8 µM | CD69, CD69 (gene 969) 30 µM

CCOP(=S)(OCC)Oc1ccc([N+](=O)[O-])cc1
inactive: [1] | [5] | [6] | CD40, CD40 (gene 958)
active: [3] 20 µM | [4] 20 µM | [7] 20 µM | CD38, CD38 (gene 952) 20 µM | CD69, CD69 (gene 969) 32.4 µM

CCCOCC(=Nc1ccc(Cl)cc1C(F)(F)F)n1ccnc1
inactive: [3]
active: [1] 31.8 µM | [2] 33.3 µM | [4] 20.9 µM | [5] 29.2 µM | [6] 31.3 µM | [7] 29 µM | CD40, CD40 (gene 958) 18.1 µM | CD69, CD69 (gene 969) 18.9 µM

Cc1cc(C2CC2)nc(Nc2ccccc2)n1
active: [3] 7.61 µM | [4] 20.3 µM | [7] 15.7 µM | CD40, CD40 (gene 958) 16.2 µM | CD69, CD69 (gene 969) 28.2 µM
inactive: [1] | [2] | [5] | [6]

CCOP(=O)(OCC)Oc1cc(C)nc(C(C)C)n1
not listed: CD38, CD38 (gene 952)
inactive: all other assays above

CCOP(=O)(NC(C)C)Oc1ccc(SC)c(C)c1 (configuration not stated)
not listed: CD38, CD38 (gene 952)
inactive: all other assays above

CC(C)N(C(=O)SCC(Cl)=C(Cl)Cl)C(C)C
active: [1] 26.4 µM | [2] 31.7 µM | [3] 34.7 µM | [4] 29.5 µM | [5] 30.1 µM | [6] 32.3 µM | [7] 29.8 µM | CD40, CD40 (gene 958) 30.9 µM | CD69, CD69 (gene 969) 36.6 µM

CN1COCN(Cc2cnc(Cl)s2)C1=N[N+](=O)[O-]
active: CD40, CD40 (gene 958) 3.79 µM
not listed: CD38, CD38 (gene 952)
inactive: all other assays above

CCOP(=S)(OCC)OC(Cl)C(Cl)(Cl)Cl (configuration not stated)
active: [3] 5.51 µM | [6] 32.8 µM | CD69, CD69 (gene 969) 28.6 µM
not listed: CD38, CD38 (gene 952)
inactive: all other assays above

CC(C)[C@H](C(=O)O[C@H](C#N)c1cccc(Oc2ccccc2)c1)c1ccc(Cl)cc1
not listed: [3]
inactive: all other assays above

CCOP(=O)(SC(C)CC)N1CCSC1=O (configuration not stated)
not listed: CD38, CD38 (gene 952)
inactive: all other assays above

COP(=O)(OC)C(O)C(Cl)(Cl)Cl (configuration not stated)
not listed: [3]
inactive: all other assays above

Nc1nc(N)nc(NC2CC2)n1
not listed: CD38, CD38 (gene 952)
inactive: all other assays above

CC(=NC#N)N(C)Cc1ccc(Cl)nc1
not listed: CD38, CD38 (gene 952)
inactive: all other assays above

CCOP(=S)(OCC)Oc1cc(C)nc(C(C)C)n1
active: [6] 20 µM
not listed: CD38, CD38 (gene 952)
inactive: all other assays above

Cc1nn(-c2cc(NS(C)(=O)=O)c(Cl)cc2Cl)c(=O)n1C(F)F
not listed: CD38, CD38 (gene 952)
inactive: all other assays above

CCCCSP(=O)(SCCCC)SCCCC
active: [2] 20 µM | [3] 29.7 µM | [6] 32.5 µM | [7] 31.1 µM | CD69, CD69 (gene 969) 31.5 µM
inactive: [1] | [4] | [5] | CD40, CD40 (gene 958)

COP(=O)(OC)SCn1c(=O)oc2cc(Cl)cnc21
inactive: [1] | [2] | [5]
active: [3] 2.01 µM | [4] 18.3 µM | [6] 0.148 µM | [7] 4.34 µM | CD40, CD40 (gene 958) 20 µM | CD69, CD69 (gene 969) 20 µM

O=C(O)c1cc(Oc2ccc(C(F)(F)F)cc2Cl)ccc1[N+](=O)[O-]
active: [3] 16.4 µM
not listed: CD38, CD38 (gene 952)
inactive: all other assays above

CCCCOC(=O)c1ccccc1C(=O)O
not listed: CD38, CD38 (gene 952)
inactive: all other assays above

CCCOc1nn(C(=O)NS(=O)(=O)c2ccccc2C(=O)OC)c(=O)n1C
not listed: [7]
inactive: all other assays above
